Screening data as filed in PubChem.
HIF-2a inh = HIF-2a reporter inhibitors, primary screen, luminescence, 786-0 RCC cells; 360,000 tested, 0.72% active; inhibition, % at 18.8 µM; 786-0 RCC cells HIF-2a reporter, luciferase luminescence, overnight;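 active means inhibition of the luminescence signal of 40% or more relative to plate controls, in a single-dose primary screen at 18.75 µM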
Peg3 prom inh = Peg3 promoter-driven luciferase inhibitors, primary screen, cell-based, HeLa, luciferase luminescence. HeLa PEG-Prom luciferase reporter, overnight. inhibition, % at 20 µM. 360,000 tested, 1.7% active. AID 588405, 2011;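 active means inhibition of at least 50% at 20 µM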
C8 TRAIL sens = viability loss with TRAIL in NB7+C8 cells, primary screen, TRAIL sensitizer project, cell-based, ATPlite luminescence | inhibition (viability loss, TRAIL sensitization), % at 10 µM | AID 624354, 2012 | 360,000 tested, 1% active;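 active means compounds causing at least 50% loss of cell viability in the single-dose screen, relative to plate controls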
CF NFkB inh = inhibitors of PAF-induced NF-kB signaling, primary screen, cell-based, GFP fluorescence, uHTS | KKLEB NF-kB-GFP reporter, GFP fluorescence overnight | inhibition, % at 5 µM | 360,000 tested, 0.86% active | AID 588850, 2011;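 active means at least 50% inhibition at 5 µM, scaled per plate between neutral and stimulator controls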;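 further: PAF is a Pseudomonas aeruginosa culture filtrate used as stimulus; plate controls were PAF-stimulated DMSO wells for no effect and unstimulated DMSO wells for full effect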
PPC-1+TRAIL kill = compounds killing PPC-1 cancer cells with TRAIL present, primary screen, TRAIL potentiator project, ATPLite luminescence, uHTS. 220,000 tested, 0.41% active. cell killing (% activity), % at 4 µM or 5 µM. PPC-1 cells + TRAIL, ATPLite viability luminescence;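 active means cell killing above 50% in the first pass at 4 µM, then a duplicate retest at 5 µM averaging 50% or more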;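 further: plate controls were cells with TRAIL plus DMSO for no effect and medium-only wells lacking cells for full effect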
KKLEB cytotox = cytotoxicity in KKLEB CF airway cells, primary screen, cytotoxicity control for CF NF-kB inhibitor project, cell-based, uHTS, fluorescence assay plates; KKLEB CF airway cells viability, ATPlite luminescence, overnight; hits give low values; cells stimulated with P. aeruginosa culture filtrate; 360,000 tested, 0.36% active; activity change (cytotoxicity), % at 5 µM;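 active means corrected activity change at or below -50% at 5 µM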
Mdm2-MdmX confirm = retested Mdm2-MdmX interaction blockers, confirmation, cell-based, luminescence, single concentration, set 2. shares compounds with HIF-2a inh. SaOS-2 split-luciferase Mdm2/MdmX complementation. inhibition, % at 8 µM. 740 tested, 99% active. AID 504601, 2011;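 active means mean inhibition of the luminescence signal across two replicates at or above 26 percent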
Target sequence (O15151 whole entry, looked up): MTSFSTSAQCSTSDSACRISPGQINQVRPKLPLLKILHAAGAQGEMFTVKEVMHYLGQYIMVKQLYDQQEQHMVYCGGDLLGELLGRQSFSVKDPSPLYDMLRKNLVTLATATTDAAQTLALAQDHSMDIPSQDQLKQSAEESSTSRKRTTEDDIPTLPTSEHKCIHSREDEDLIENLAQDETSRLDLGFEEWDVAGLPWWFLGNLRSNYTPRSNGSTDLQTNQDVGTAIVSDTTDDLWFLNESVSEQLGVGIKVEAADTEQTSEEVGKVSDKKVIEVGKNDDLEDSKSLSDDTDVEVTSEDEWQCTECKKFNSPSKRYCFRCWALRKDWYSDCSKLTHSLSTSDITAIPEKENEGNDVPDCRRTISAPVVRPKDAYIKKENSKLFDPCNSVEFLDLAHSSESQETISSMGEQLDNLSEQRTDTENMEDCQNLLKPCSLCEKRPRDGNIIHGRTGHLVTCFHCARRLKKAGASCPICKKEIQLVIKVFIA
Target sequence (Q00987 whole entry, looked up): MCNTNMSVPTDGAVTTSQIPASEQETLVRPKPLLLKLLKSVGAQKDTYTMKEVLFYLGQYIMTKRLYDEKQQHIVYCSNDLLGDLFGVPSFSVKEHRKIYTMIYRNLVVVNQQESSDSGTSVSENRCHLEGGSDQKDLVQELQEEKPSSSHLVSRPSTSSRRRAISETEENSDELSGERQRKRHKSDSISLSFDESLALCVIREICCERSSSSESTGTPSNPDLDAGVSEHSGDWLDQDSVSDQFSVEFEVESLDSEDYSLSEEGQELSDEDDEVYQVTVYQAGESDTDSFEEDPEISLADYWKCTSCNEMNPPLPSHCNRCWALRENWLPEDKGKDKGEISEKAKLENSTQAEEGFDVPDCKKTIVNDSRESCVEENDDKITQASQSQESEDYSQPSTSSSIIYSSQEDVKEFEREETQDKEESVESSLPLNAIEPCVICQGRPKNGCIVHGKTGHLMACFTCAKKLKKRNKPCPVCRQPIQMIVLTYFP
HIF-2a conf = HIF-2a reporter inhibitor retest, confirmation, luminescence, 786-0 RCC cells. shares compounds with HIF-2a inh. HIF-2a luciferase reporter luminescence, overnight. inhibition, % at 18.8 µM. 1,800 tested, 56% active. AID 651580, 2012;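 active means mean inhibition across four replicates of at least 40 percent at the single tested concentration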
HIF-1a cs = HIF-1a luciferase reporter signal reduction – MiaPaCa-2 cells, single concentration, counter-screen for HIF-2a inhibitor project, confirmation. AID 651589, 2012. MiaPaCa-2 HIF-1a luciferase reporter, desferoxamine, overnight. 1,800 tested, 72% active. shares compounds with HIF-2a inh. inhibition, % at 18.8 µM;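 active means mean inhibition of the reporter signal across four replicates at the single tested dose of 50% or more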
Active calls of the source: *; x = no result shown; ! = a repeat was not active. Sampled rows, rich in hits. Any-hit rate of the full collection: about 3.1%.

SMILES	HIF-2a inh	Peg3 prom inh	C8 TRAIL sens	CF NFkB inh	PPC-1+TRAIL kill	KKLEB cytotox	HIF-2a conf	HIF-1a cs	others
Cc1c(Cl)c(C(=O)N2CCCCCC2)nn1C	3	6	3	-9	x	2	x	x
CCN(c1ccccc1)S(=O)(=O)c1ccc(Cl)c(NC(=O)Nc2ccc(Cl)cc2C#N)c1	-90	9	11	28	-10	-14	x	x	Mdm2-MdmX confirm=103*
O=CC(=Cc1ccccc1)c1ccccc1	6	9	-4	6	x	-1	x	x
Cc1cc(C)cc(C(=O)NC(=S)Nc2ccc(-c3cc4ccccc4oc3=O)cc2)c1	82*	19	14	57*	13	-57*	76*	0
Cc1ccc(C(=O)c2cccc(N)c2)cc1C	84*	-19	-9	-8	8	-14	93*	56*
CC(C)(C)c1ccc(C(=O)N2CCC(C(=O)c3ccccc3)CC2)cc1	19	23	23	8	x	-6	x	x
Cc1nn(-c2ccccc2)c(C)c1NS(=O)(=O)c1ccccc1	41*	16	4	3	-7	6	34	14
O=C(Nc1cccc(Br)c1)c1ccc(CSc2ccccc2)cc1	-103	-70	-10	-9	27	-4	x	x
CC(C)C(N)c1csc(Nc2ccc(C(=O)c3ccccc3)cc2)n1 (configuration not stated)	-17	5	6	19	x	-14	x	x
CCCS(=O)(=O)NC(=O)C1(C)CCN(C(=O)c2ccc(C(F)(F)F)nc2C)C1 (configuration not stated)	10	2	-4	3	x	-2	x	x
CCOC(=O)c1ccc(NC(=O)Cn2ncc(Cl)c(Cl)c2=O)cc1	89*	104*	6	89*	9	-95*	98*	105*	Mdm2-MdmX confirm=103*
CCOC(=O)c1cc(-c2ccccc2)nc2c(O)cccc12	-40	-1	-11	-1	x	3	x	x
COc1ccc(/C=C/c2nc3ccccc3c(=O)o2)cc1	43*	38	75*	25	x	-16	18	89*
Cc1cccc(NC(=O)/C(C#N)=C/c2ccc(Cl)cc2)n1	6	-1	-12	-6	x	0	x	x
COC(=O)[C@]12CCCCC=C1N(Cc1ccc(Cl)cc1Cl)C(=O)[C@H](CC(=O)NCCC(C)C)C2	-5	x	18	x	x	x	x	x
CN1CCN(Cc2nc3ccccc3c(=O)n2Cc2nc(-c3ccc4ccccc4c3)cs2)CC1	62*	105*	77*!	4	-3	-45	-10	106*
Cc1ccc(NC(=O)C(=Cc2ccc(C(=O)O)cc2)C(=O)Nc2ccc(C)cc2C)c(C)c1	85*	95*	9	14	24	-58*	92*	104*	Mdm2-MdmX confirm=102*
CC1CCN(Cc2c(C(=O)N/N=C/c3cc(Br)ccc3O)nnn2-c2nonc2N)CC1	6	74*	25	37	x	-21	x	x	Mdm2-MdmX confirm=91*
N#CC1=C(N)N2C(=C(C#N)C1c1ccc(Br)cc1)Nc1ccccc12 (configuration not stated)	x	x	x	x	4	x	x	x	Mdm2-MdmX confirm=101*
O=C(Nc1cccc(C(F)(F)F)c1)c1csc([C@H]2C[C@H](O)[C@@H](CO)O2)n1	-32	-7	-4	16	x	-5	x	x
CC(=O)NC(c1ccccc1)c1nc(-c2ccc(Cl)cc2)cs1 (configuration not stated)	-173	-20	8	-22	x	6	x	x
Oc1cc(O)cc(-c2cc3ccc(O)cc3o2)c1	40*	-243	13	-8	x	-15	23	11
CCc1nc2ccc(C(=O)Nc3cc(-c4ccccc4)ccc3OC)cn2c1N(C)Cc1ccc(OC)cc1	-39	-13	12	29	x	-18	x	x
CCN(CC)c1ccc(/C=N/n2nnnc2N)c(O)c1	-137	-111	18	8	14	-4	x	x
CCN(c1ccccc1)S(=O)(=O)c1cccc(C(=O)OCC(=O)c2c(N)n(C)c(=O)n(C)c2=O)c1	8	32	13	22	x	-3	x	x
SMILES	HIF-2a inh	Peg3 prom inh	C8 TRAIL sens	CF NFkB inh	PPC-1+TRAIL kill	KKLEB cytotox	HIF-2a conf	HIF-1a cs	others
COC(=O)c1ccc(CN(c2ccc(C(=O)O)c(O)c2)S(=O)(=O)c2ccc(Cl)c([N+](=O)[O-])c2)cc1	77*	55*	-12	23	x	-5	5	57*
COc1cc(C(=O)Oc2c(CN3CCOCC3)cc(Cl)c3cccnc23)cc(OC)c1OC	15	33	36	27	-18	-16	x	x
COc1ccc(N(C(=O)CCl)C(C(=O)NCCc2ccccc2)c2cccs2)cc1Cl (configuration not stated)	95*	102*	95*	89*	89*	-104*	99*	103*
Cc1cc(/C=C2\C(=N)N3N=C(C(C)C)SC3=NC2=O)c(C)n1Cc1ccccc1	23	0	-13	-3	14	17	x	x
CC(C)CC(=O)/C(=C\c1ccc(Cl)cc1Cl)n1cncn1	94*	105*	64*	86*	9	-81*	94*	107*
O=C(Nc1ccccc1)c1cc(C2CCCN(C(=O)C/C=C/c3ccccc3)C2)on1 (configuration not stated)	-148	-105	14	-1	x	0	x	x
Cc1nnnn1/C(=C\c1ccccc1)C(=O)OCC(=O)Nc1ccc(Cl)cc1F	88*	98*	33	84*	x	-70*	96*	56*
O=C(NC(=C(Cl)Cl)S(=O)(=O)c1ccc(Cl)cc1)c1ccccc1	62*	61*	8	25	-4	-5	4	103*
C#CC(=O)CC1(CN(Cc2ccccc2)C(=O)OC(C)(C)C)CCCCC1	44*	60*	94*	84*	x	-104*	2	19
COc1ccc(OC)c(C(C[N+](=O)[O-])c2c(C)cc3ccccn23)c1 (configuration not stated)	44*	37	8	19	x	-14	18	39
CCOC1=C2CN(S(=O)(=O)c3ccc(C)cc3)C(c3ccc(CC)cc3)CC2N(S(=O)(=O)c2ccc(C)cc2)C(c2ccc(CC)cc2)C1 (configuration not stated)	1	x	23	x	x	x	x	x
